Hits are enriched below; roughly 3.8% of the tested compounds scored in any of these assays.
TIM10 inh – inhibits growth of TIM10 yeast strain; inhibition, % at 10 µM; AID 463195; hit rate 1.4% among 330,000; S. cerevisiae TIM10 strain growth, BacTiter-Glo luminescence, 24 h;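 active = inhibition of 40% or more at the single tested concentration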;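 note: wild-type TIM10 isogenic control strain grown at permissive 25 °C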
CR mimetic SO – caloric restriction mimetics inhibiting age-related superoxide in yeast; S. cerevisiae aged cells, superoxide DHE fluorescence; hits give low values; superoxide response (% of plate mean), % at 10 µM; hit rate 0.18% among 330,000; AID 2690;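 active = superoxide response under a set limit, about three screen SD below normal, cut at about 65% in these data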;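 note: yeast aged for seven days with compound at 30 °C before DHE staining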
NLRP3 yeast inh – blocks the NALP3 inflammasome reconstituted in yeast | Yeast reconstituted NLRP3/ASC/caspase-1, beta-gal luminescence, 24 h | inhibition, % at 10 µM | hit rate 0.39% among 330,000 | AID 2825;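 active = inhibition of 50% or more; inactive = inhibition below 50%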
tim10-1 inh – inhibits growth of tim10-1 mutant yeast; AID 463190; inhibition, % at 20 µM; S. cerevisiae tim10-1 ts strain growth, BacTiter-Glo, 24 h; hit rate 2.2% among 330,000;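 active = inhibition of at least 40%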;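 note: mutant grown at 25 °C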
tim23-1 inh – inhibits growth of tim23-1 mutant yeast; S. cerevisiae tim23-1 growth, BacTiter-Glo luminescence, 24 h; inhibition, % at 20 µM; hit rate 1.3% among 330,000;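 active = growth inhibition of the mutant yeast at or above 50%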;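 note: temperature-sensitive mutant grown at 25 °C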
TIM10 conf – confirmation of TIM10 yeast growth inhibitors | hit rate 63% among 4,600 | inhibition, % at 10 µM | S. cerevisiae tim10 strain growth, BacTiter-Glo luminescence, 24 h | shares compounds with TIM10 inh;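 active = inhibition of yeast growth at or above a set limit in either of two replicates at 10 µM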; note: this counterscreen used the strain with wild-type TIM10
tim23-1 conf – confirmation of tim23-1 mutant yeast growth inhibitors. shares compounds with tim23-1 inh. S. cerevisiae tim23-1 growth, BacTiter-Glo luminescence, 24 h. inhibition, % at 20 µM. hit rate 83% among 4,400. AID 463218;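 active = inhibition above about 39% in either of two replicate wells at 20 µM, limit read from the data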;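 note: temperature-sensitive tim23-1 mutant grown at 25 °C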
Numbers stand for hits; i = inactive; nt = not tested or not shown.

SMILES	TIM10 inh	CR mimetic SO	NLRP3 yeast inh	tim10-1 inh	tim23-1 inh	TIM10 conf	tim23-1 conf
COc1ccccc1C1CCN(c2cc(O)ccc2[N+](=O)[O-])CC1	48	i	i	i	60	43	60
COc1ccc(OC(=O)c2ccc(OC)c(S(=O)(=O)N3CCOCC3)c2)cc1	i	i	i	i	i	nt	nt
CC(C)(C)NC(=S)NC(=O)C12CC3CCC(CC(C3)C1)C2	45	i	i	i	50	i	59
Oc1c(Br)cc(Br)cc1CNc1ccccn1	51	i	i	i	67	i	74
CC(C)CCN1CCN(Cc2cnc(-c3ccccc3)s2)CC1CCO (stereo unspecified)	i	i	i	i	i	nt	nt
Cc1cc(C)c(OCC(=O)Nc2cccc(NC(=O)c3ccco3)c2)c(Br)c1	45	i	i	i	55	i	44
CC(=O)NC(CC(=O)OCC(=O)Nc1ccc2c(c1)OCO2)c1ccccc1 (stereo unspecified)	i	i	i	i	i	nt	nt
O=C(Nc1ccc(N2CCN(c3ncccc3C(F)(F)F)CC2)nc1)c1cccs1	45	i	i	i	67	53	82
O=C(Nc1cccc(Cl)c1)N1CCCC1	47	i	i	i	51	i	73
CCc1ccc(OC)c(-c2csc(N)n2)c1	i	i	i	i	i	nt	nt
CCOC(=O)N1CCC2(CC1)C(C#N)=C(N)Oc1c2sc2nc(C)cc(C)c12	51	i	i	i	61	36	51
C(=N\Nc1nc2ccccc2[nH]1)/c1cccc2cccnc12	67	i	i	i	55	55	48
O=C1C(Nc2ccccc2)=C/C(=N/S(=O)(=O)c2cccs2)c2ccccc21	nt	i	nt	nt	nt	nt	nt
CSc1ncccc1C(=O)Nc1ccc(F)c(F)c1F	i	i	i	i	i	nt	nt
Cn1nc(C(C)(C)C)c(NC(=O)c2ccc(F)cc2)c1C(C)(C)C	i	i	i	i	i	nt	nt
COc1ccc(C/C(N)=N/OC(=O)c2cccc([N+](=O)[O-])c2)cc1	72	i	i	i	73	86	68
N#C/C(=N\Nc1cccc([N+](=O)[O-])c1)C(=O)c1ccc(Br)cc1	i	i	i	i	i	nt	nt
CCOC(=O)/C(C#N)=C/c1cc2ccc(C)cc2nc1Cl	42	i	i	i	56	i	64
COc1cccc(C(=O)Oc2ccc3c(C)cc(=O)oc3c2C(C)=O)c1	i	i	i	i	i	nt	nt
Nc1ccc(-c2nc3c(ccc4ccccc43)[nH]2)cc1	66	i	i	i	58	66	52
COc1ccc(CNC(=O)[C@H](C)N2C(=O)N3CCc4c([nH]c5ccccc45)[C@@]3(C)C2=O)cc1OC	i	i	i	i	i	nt	nt
CCC(CC)NC(=O)COc1ccc(OC)cc1C=O	i	i	i	i	i	nt	nt
Cc1cc(C)nc(SCc2ccc(C(=O)N/N=C/c3cccc(O)c3O)cc2)n1	56	i	i	i	60	47	56
CC(C)Cc1nnc(NC(=O)c2ccc3c(c2)OCCO3)s1	i	i	i	i	i	nt	nt
NC(=O)CC(NC(=O)c1cccc(Br)c1)c1ccc(NCC2CC2)c([N+](=O)[O-])c1 (stereo unspecified)	i	i	i	i	i	nt	nt
SMILES	TIM10 inh	CR mimetic SO	NLRP3 yeast inh	tim10-1 inh	tim23-1 inh	TIM10 conf	tim23-1 conf
CCc1ccc(CN(C)C(=O)c2cc(COc3ccc(-n4cncn4)cc3)on2)cc1	56	i	i	i	54	46	52
CC(C)(C)c1nn(-c2ccccc2)c2[nH]c(=O)c(C=O)cc12	72	i	i	i	80	91	i
CCOC(=O)CSc1c(-c2cccs2)[nH]c2ccccc12	49	i	i	i	55	i	52
NC(=S)N/N=C\c1ccccc1OCc1ccccc1	41	i	i	i	53	i	i
O=C(Nc1ccc(Oc2cccc3ccccc23)cc1)c1ccco1	40	i	i	i	58	i	77
Cc1csc(NC(=O)c2ccc(Cl)nc2)n1	i	i	i	i	i	nt	nt

Compound activity deposited in PubChem by several laboratories.
